Assay results reported in PubChem BioAssay AID662 (National Center for Advancing Translational Sciences (NCATS), 2007).
The campaign covered roughly 71,000 compounds. About 1,800 (2.5%) were called active. Roughly 26% stayed inconclusive and do not appear here. This is one part of a sample in which actives are shown more often than they occur. Values without a mark were called inactive. Calls come from the whole dose curve; as a rule, active = well fitted activation curve with a large enough effect in the signal ratio, with a control signal flat (not every such curve was filed as active); inconclusive = small, poorly fitted or top-dose-only effect, or effect the other way, or a change in a side signal; inactive = flat fitted curve, though single readings scatter; the % refers to the signal ratio.

Test: Cell signaling CRE-BLA (Fsk stim); for activity change, negative = inhibition: % of control where 0% means no effect
Conditions: CHO CRE-bla reporter (cAMP response element driving beta-lactamase), forskolin EC10, beta-lactamase ratio; series mostly up to 38.2 µM; activity change, negative = inhibition: at the top concentration
From the text: NIH Molecular Libraries Screening Centers Network [MLSCN]
NIH Chemical Genomics Center [NCGC]
Assay Provider: Marshall W. Nirenberg, U.S. National heart lung & blood institute
Memories persist for different lengths of time, from seconds or minutes to a lifetime. There are two kinds of memory: short-term memory (STM) and long-term memory (LTM). STM lasts for minutes to hours, which maybe mediated by modifications of molecules involved in synaptic functions. LTM lasts for days or longer, and may be due to the formation of new synapses or restructuring of existing synapses. LTM, but not STM, requires gene transcription and synthesis of proteins. CREB (cyclic-AMP Responsive Element Binding Protein) is one of the candidates plays an important role for enhancement of some types of LTM. CREB, a family of transcription factors, regulates the transcription of genes containing cAMP Responsive Elements (CRE). CRE is a nucleotide sequence often found in the promoter regions of genes that are binding sites for CREB.
Using a beta-lactamase reporter-gene under control of cAMP responsive element, a cell-based assay [CellSensor(TM) CRE-bla CHO developed by Invitrogen Corp.] was used to measure forskolin-induced signaling. Library compounds were measured for their ability to modulate positively or negatively the action of EC10 NKH 477, a water soluble forskolin, on reporter gene activity. Compounds were screened in a titration series in 1536-well format. Positive and negative modulators were identified based on the AC50 values derived from the screening data.
NCGC Assay Protocol Summary
2000 cells/5uL in Opti-MEM medium containing 0.5% dialyzed FBS, 0.1 mM NEAA, 1 mM sodium pyruvate and 10 mM HEPES was dispensed into 1536-well plates and cells were cultured at 37 degrees Celsius overnight. […] And then the plates were incubated at 37 degrees Celsius for 3 hours. 1 uL of CCF4-dye mixture was added to each well. After incubated at room temperature for 2 hours the plates were measured on an EnVision plate reader at Excitation 405nm, Emission1=460nm and Emission 2=530nm. The %Activity was determined from the ratio of 460nm/530nm.
Keywords: NIH Roadmap, MLSCN, MLSMR, qHTS, NCGC, CRE, beta-lactamase reporter-gene assay.
Potency is the fitted concentration of half-maximal effect.

| Structure (SMILES) | activity change, negative = inhibition | Potency |
| --- | --- | --- |
| Cc1cccc(-n2nc3c(c2NC(=O)c2ccc(Br)o2)CSC3)c1C | -9.63% | – |
| COc1cc(-c2nn3c(-c4cccc(C)c4)nnc3s2)cc(OC)c1OC | – | 1.58 µM (active) |
| O=c1c(CCc2ccccc2)nc2cnc(N3CCNCC3)nc2n1Cc1cccs1 | – | 12.6 µM (active) |
| c1cncc(CNc2ccnc(-c3ccc4c(c3)OCO4)n2)c1 | -27% | – |
| C=CCn1c(CC(=O)Nc2cccc(OC)c2)nnc1SCC(=O)NC1CCCCC1 | -2.75% | – |
| CCC1(C)N(O)C(C)(C)C(c2ccc(OC)cc2)=[N+]1[O-] (centres undefined) | 1.03% | – |
| CCN(CC)S(=O)(=O)N1CCC(C(=O)NC(C)CCc2ccccc2)CC1 (centres undefined) | -6.97% | – |
| COc1ccc(Oc2ncc3nc(-c4ccc(F)cc4)c(=O)n(C)c3n2)cc1 | -0.0632% | – |
| CN1CCN(c2cc(=O)n(-c3ccc(Cl)cc3)c(=O)[nH]2)CC1 | -6.94% | – |
| CCOC(=O)C1CCN(C(=O)Nc2ccc(Cl)cc2)CC1 | -3.28% | – |
| Cc1ccc(NC(=O)CSc2nnc(-c3cnccn3)n2Cc2ccco2)cc1C | 12.3% | – |
| COc1ccc(OC)c2[nH]c(=O)c(CCNC(=O)C(C)(C)C)cc12 | 11.6% | – |
| COc1ccc(-c2csc(N3CCN(Cc4ccc5c(c4)OCO5)CC3)n2)cc1 | -10.5% | – |
| CCOC(=O)c1cnc2sccn2c1=O | -5.25% | – |
| CC(C)(C)OC(=O)c1c(N)n(CCCN2CCCC2=O)c2nc3ccccc3nc12 | – | 10 µM (active) |
| C=C(C)Cn1c(SCC(=O)NCc2ccco2)nc2sc3c(c2c1=O)CCC3 | 6.87% | – |
| COc1cc2c(cc1OC)C(c1ccc(C)o1)CC(=O)N2 (centres undefined) | 17.5% | – |
| COc1ccccc1NC(=O)C1=C(C)NC2=C(C(=O)CCC2)C1c1ccc(C)o1 (centres undefined) | -1.9% | – |
| COc1cccc(-n2c(Cc3cc(=O)[nH]c(=O)[nH]3)nnc2SCC(=O)Nc2ccccc2)c1 | 0.481% | – |
| Oc1c(C(c2cccs2)N2CCN(c3ccc(F)cc3)CC2)sc2ncnn12 (centres undefined) | 10.8% | – |

| Structure (SMILES) | activity change, negative = inhibition | Potency |
| --- | --- | --- |
| CC(C)(C)c1nc(NCC2CCCO2)c2nnn(Cc3ccccc3)c2n1 (centres undefined) | 7.95% | – |
| CCOC(=O)N1CCN(C(=O)c2cc3c(-c4ccc(Cl)cc4)nn(C)c3s2)CC1 | 5.94% | – |
| Cc1cccc(C(=O)O)c1[N+](=O)[O-] | -4.85% | – |
| O=C1c2ccccc2-c2ncnc3c(N4CCOCC4)cc(N4CCOCC4)c1c23 | – | 2.51 µM (active) |
| CC(=O)N1CCN(c2cccc(C)c2C)CC1 | 1.32% [at 7.6 µM] | – |
| CNC(=O)C1(C)C=CC2(CCCCC2)N1C(C)=O (centres undefined) | -8.81% | – |
| Cc1cc(NC(=O)CCC2COc3ccccc3O2)no1 (centres undefined) | -1.78% | – |
| O=C(Nc1ccc(-c2nnc(-c3ccccc3)o2)cc1)c1ccc(Br)o1 | -0.431% | – |
| COc1cc(Cl)c(C)cc1NC(=O)CSc1nnc(-c2cccnc2)n1Cc1ccco1 | -6.01% | – |
| C/C(=C\C(=O)c1cccnc1)Nc1ccc(C)c(C)c1 | 13.6% | – |
| CCn1cc(C(=O)N2CCN(Cc3ccc4c(c3)OCO4)CC2)c2cc(OC)c(OC)cc2c1=O | – | 7.94 µM (active) |
| CC(C)OC(=O)CN1C(=O)c2ccccc2C1=O | -2.74% | – |
| Cc1cccc(C(=O)O)c1 | -9.1% | – |
| Cc1c(NC(=O)Nc2ccccc2Cl)sc(=S)n1C | 9.49% | – |
| Cn1c(-c2ccc(C(=O)c3ccccc3)s2)nc2ccccc21 | – | 2 µM (active) |
| COc1ccc(CNc2ncncc2-c2ccccc2OC)c(OC)c1 | 11.5% | – |
| COc1cccc(Cn2c(=O)c(C)nc3cnc(Oc4ccccc4)nc32)c1 | – | 10 µM (active) |
| COc1ccccc1N1CCN(C(=O)c2cn(-c3ccccc3)nc2-c2cccnc2)CC1 | -9.11% | – |
| CCc1cccc(C)c1NC(=O)CSc1nnc(-c2ccco2)n1N | -6.03% | – |
| Cc1ccnc(SCCn2c(N(C)Cc3ccccc3)nc3c2c(=O)n(C)c(=O)n3C)n1 | -5.53% | – |

| Structure (SMILES) | activity change, negative = inhibition | Potency |
| --- | --- | --- |
| COC(=O)C1C(=O)CC(C)(O)C(C(=O)OC)C1c1ccc2c(c1)OCO2 (centres undefined) | -1.98% | – |
| Cc1cc(NC(=O)CN2CCCCC2C)nc2c1c(=O)oc1ccccc12 (centres undefined) | 15.3% | – |
| CCc1c(O)nc(SCC(=O)N2CCCCC2)n(-c2ccccc2C)c1=O | 3.32% | – |
| CCCCn1c(CCCNC(=O)CC)nc2ccccc21 | -6.76% | – |
| COC(=O)c1ccc(C(NC(=O)OCc2ccccc2)/C(C)=C/[C@@H](C)C(=O)NCc2cc(C)on2)cc1 (some centres undefined) | -12.4% | – |
| O=C(CC1CCCCC1)Nc1c2c(nn1-c1ccc(F)cc1)CS(=O)(=O)C2 | -0.0676% | – |
| O=c1c2[nH]c3ccc(Cl)cc3c2ncn1Cc1ccccn1 | – | 3.98 µM (active) |
| COC(=O)[C@@]1(Cc2ccc(F)cc2)[C@H]2c3cc(C(=O)N4CCCC4)n(C[C@H](O)CO)c3C[C@H]2CN1C(=O)c1ccccc1 | -11.3% | – |
| CC(=O)NC(C)(C)C1CC=C(C)/C(=N\O)C1 (centres undefined) | -6.01% | – |
| CCCC[C@@H]1C[C@H]1C(NC(=O)c1ccc(-c2ccccc2)cc1)c1ccc(-c2ccccc2)cc1 (some centres undefined) | 2.34% | – |
| COc1ccc(NC(=O)CSc2nnc(-c3cccs3)n2Cc2ccco2)cc1OC | 5.96% | – |
| O=C(Nc1cccnc1)c1ccc2c(c1)OCO2 | 1.51% | – |
| CCCc1nc2ccccc2c(C(=O)OCc2nnc(-c3cc(OC)c(OC)c(OC)c3)o2)c1CC | – | 0.501 µM (active) |
| COC(=O)c1ccc(OC(=O)c2nn(C)cc2Cl)c(OC)c1 | -4.06% | – |
| O=C(NCc1ccc(Cl)c(Cl)c1)c1cccnc1 | -25.4% [at 7.6 µM] | – |
| COc1ccc(OC)c(NC(=O)Cn2c(=O)oc3ccccc32)c1 | 3.37% | – |
| CCc1ccc(N(CC)c2ncnc3nc[nH]c23)cc1 | -5.12% | – |
| COc1cccc(Cn2c(=O)c(CCc3ccccc3)nc3cnc(N(C)C)nc32)c1 | – | 6.31 µM (active) |
| Cc1cnc(CNc2ncncc2-c2ccccc2Cl)cn1 | 6.66% | – |
